Hits are enriched below; roughly 7.7% of the tested compounds scored in any of these assays.
FBPA Giardia inh: blocks Giardia fructose-bisphosphate aldolase activity. A8B2U2. purified Giardia FBPA. Potency, µM (doses to about 59.6 µM), actives largely listed as inhibitors. 290,000 tested, 0.71% active. AID 2451; further: nearly all actives have a fitted effect of over 55% in size
Target sequence (A8B2U2 whole entry, looked up): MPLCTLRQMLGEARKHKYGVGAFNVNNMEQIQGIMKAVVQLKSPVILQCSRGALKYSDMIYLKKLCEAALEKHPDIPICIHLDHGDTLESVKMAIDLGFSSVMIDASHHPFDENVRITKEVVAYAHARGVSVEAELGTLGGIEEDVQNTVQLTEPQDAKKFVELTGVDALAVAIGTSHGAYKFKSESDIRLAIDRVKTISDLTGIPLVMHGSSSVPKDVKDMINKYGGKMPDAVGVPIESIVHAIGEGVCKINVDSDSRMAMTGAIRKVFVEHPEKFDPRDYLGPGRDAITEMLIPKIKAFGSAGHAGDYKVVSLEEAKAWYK
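Giardia FBPA (40 nM reagent) was preincubated 10 min at RT with compound (up to 57.5 uM final), then substrate plus GAPDH/TPI/NAD/arsenate coupling system with diaphorase/resazurin was added; resorufin fluorescence (525/598 nm) was read after 20 min.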
FMDV antiviral: foot and mouth disease virus antiviral activity; AID 1159524; FMDV antiviral cell-based qHTS; Potency, µM (highest dose often 57.9 µM), hits mostly inhibitors; 410,000 tested, 1.2% active; calls by dose curve; tested in HEK293T cells; further: read-out not given here; nearly all actives have a fitted effect of over 45% in size
RE007 growth inh: less growth of the S. pombe RE007 Vpr strain | Potency, µM (highest dose often 92.2 µM), most hits filed as inhibitors | S. pombe RE007 Vpr strain, BacTiter-Glo ATP luminescence, 24 h | 360,000 tested, 0.21% active; active means well fitted falling curve with a large enough effect; inconclusive means small, poorly fitted or top-dose-only effect; inactive means no such curve, though single readings can be large or run the other way; further: nearly all actives have a fitted effect of over 50% in size
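Fission yeast RE007 carrying one integrated HIV-1 vpr copy, seeded at OD 0.01 in PMG+AL medium with 23 nL pinned compound. Grown 24 h at 30 degrees; viability read by BacTiter-Glo luminescence after 5 min.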
Sm TGR block: blocks Schistosoma mansoni thioredoxin glutathione reductase | Q962Y6 | purified TGR, DTNB reduction, TNB absorbance 405 nm | Potency, µM (series often up to 114 µM), most hits filed as inhibitors | 360,000 tested, 3% active; further: nearly all actives have a fitted effect of over 60% in size
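Kinetic colorimetric format: TGR-catalysed, NADPH-driven DTNB reduction monitored via TNB absorbance. Enzyme dispensed at 20 nM; compound exposure 15 min at room temperature before reaction start.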
HCMV inh: inhibitors of human cytomegalovirus; HFF cells, HCMV-luciferase reporter, 72 h; active compounds read low; activity change, negative = inhibition, % at 57.5 µM; 410,000 tested, 4.5% active; AID 1259415; in the data active means activity change below about -60%; inconclusive means no clear call, values can overlap the other calls; inactive means above about -39%
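Two-dose cell screen: HFF monolayers treated with compounds and infected with luciferase-expressing HCMV at 1 PFU/cell, 72 h at 37C, then lysed for luciferase measurement.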
Tb PYK inh: inhibitors of Trypanosoma brucei pyruvate kinase. Q57TT1. TbPYK enzyme, Kinase-Glo Plus ATP luminescence, 45 min. Potency, µM (doses to about 76.8 µM), most hits filed as inhibitors. 410,000 tested, 0.12% active; further: nearly all actives have a fitted effect of over 50% in size
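Screened from lowest to highest concentration, compounds were pinned into TbPYK/substrate mixtures, and ADP (130 uM final) was added. Plates sat at room temperature for 45 min prior to Kinase-Glo Plus detection by luminescence.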
Large screens that a line does not name were inactive. Unless noted, the call rests on the fitted dose curve; in most records, active means well fitted curve in the direction sought with a large enough effect; inconclusive means small, poorly fitted or top-dose-only effect, or another doubt; inactive means no such curve, though single readings can be large; an effect the other way counts as inactive or inconclusive.

CCOc1ccc(Nc2nnc(-n3nc(C)cc3C)c3ccccc23)cc1	none (no result: FBPA Giardia inh, RE007 growth inh)
O=C(C[n+]1ccc(/C=N/O)cc1)N(Cc1ccccc1)Cc1ccccc1	HCMV inh -68
CCc1ccc(N2C(=O)NC(=O)/C(=C\c3cccn3CCOc3ccc(C(C)C)cc3)C2=O)cc1	Sm TGR block inconclusive
COc1cccc2[nH]c3c(N4CCc5ccccc5C4)ncnc3c12	FMDV antiviral inconclusive (no result: HCMV inh)
COCCCNCCCCOc1ccc(OCc2ccccc2)cc1	FBPA Giardia inh inconclusive, HCMV inh inconclusive (no result: Sm TGR block)
CCCCN(C(=O)c1cc(-c2ccc(F)cc2)nc2ccccc12)c1c(N)n(CCCC)c(=O)[nH]c1=O	none (no result: FBPA Giardia inh)
CCS(=O)(=O)Nc1cccc(C2=NN(C(=O)c3ccco3)C(c3ccco3)C2)c1 (configuration not stated)	Sm TGR block 50µM
Cc1ccc(NC(=O)CCCN2C(=O)/C(=C/C=C/c3ccccc3)SC2=S)cc1	none
O=[N+]([O-])c1ccccc1CNCCO	none (no result: FBPA Giardia inh)
COc1ccc(-c2nn(-c3ccccc3)cc2CNCCN2CCOC2=O)c(F)c1	none
COc1ccc2c(=O)c3c(=O)n(Cc4ccco4)c(-c4ccco4)nc3oc2c1	Sm TGR block 40µM
CN(C(=O)c1ccc2c(c1)N(Cc1cccc(Cl)c1)C(=O)c1ccccc1S2(=O)=O)C1CCCCC1	HCMV inh -79 (no result: FBPA Giardia inh, RE007 growth inh)
Cc1ccccc1CN1CCc2c(OCC(=O)N3CCCc4ccccc43)cccc2C1=O	FMDV antiviral 39.8µM, HCMV inh -61.6
COc1ccc(-c2csc3ncnc(N4CCN(S(=O)(=O)c5ccc(C)cc5)CC4)c23)cc1	none (no result: FBPA Giardia inh)
Cc1ccc(CSC2=Nc3ccccc3C3=NC(CCC(=O)N4CCN(c5ccccc5)CC4)C(=O)N23)cc1 (configuration not stated)	none (no result: FBPA Giardia inh, RE007 growth inh)
Cc1ccc(SCc2cc(=O)[nH]c(Nc3nc(C)c4cccc(C)c4n3)n2)cc1	none
Cc1ccc(NC(=O)CNC(=O)OCc2ccccc2)cc1C	Sm TGR block 0.11µM
Clc1ccc2c(c1)-c1ccccc1C1=NCCN12	FMDV antiviral inconclusive, HCMV inh -96 (no result: FBPA Giardia inh, Sm TGR block)
Cc1ccc2c(c1)c(/C=C/c1cc[n+](C)cc1)c(C)n2C	FMDV antiviral inconclusive, HCMV inh -97.7 (no result: RE007 growth inh)
Nc1ccc(C2(c3ccc(N)cc3)c3ccccc3-c3ccccc32)cc1	FMDV antiviral inconclusive, HCMV inh -91
CC(=O)c1ccc(NC(=O)c2ccc3nc(-c4ccco4)c(-c4ccco4)nc3c2)cc1	FBPA Giardia inh inconclusive, FMDV antiviral inconclusive, Sm TGR block 0.79µM, Tb PYK inh inconclusive (no result: HCMV inh)
O=C(O)c1ccc(S(=O)(=O)NC2CCCc3ccccc32)cc1 (configuration not stated)	FBPA Giardia inh inconclusive
Cc1cccc(OCCSCc2nc3ccccc3[nH]2)c1	FMDV antiviral inconclusive (no result: FBPA Giardia inh)
Cc1ccc(N=Cc2c(C)[nH]n(-c3nc4ccccc4[nH]3)c2=O)cc1	FMDV antiviral inconclusive, RE007 growth inh 3.2µM, Tb PYK inh inconclusive
Nc1c(C(=O)Nc2ccccc2Br)sc2nc(-c3cccs3)ccc12	FMDV antiviral inconclusive, HCMV inh -71 (no result: FBPA Giardia inh, RE007 growth inh)
CCCOc1ccc(-c2cccc(NS(=O)(=O)c3cccs3)c2)nn1	none (no result: FBPA Giardia inh, RE007 growth inh)
CCOc1ccccc1NC(=O)CCS(=O)(=O)c1cccs1	Sm TGR block 56.2µM
O=C(CSc1n[nH]c(-c2ccccc2Cl)n1)N1CCN(c2ccccc2)CC1	FMDV antiviral 35µM (no result: FBPA Giardia inh, RE007 growth inh)
C/C(=N\Nc1ccc(S(=O)(=O)N2CCOCC2)cc1[N+](=O)[O-])C(C)C	Sm TGR block 40µM, HCMV inh inconclusive
Cc1cc(C)nc(S/C=C/C(=O)c2ccccc2F)n1	FMDV antiviral 8.9µM, Sm TGR block 0.56µM
CC1=CC(=O)C(C(C)C)=C/C1=N/OS(=O)(=O)c1ccccc1	FBPA Giardia inh 20µM, FMDV antiviral 25µM, RE007 growth inh inconclusive, Sm TGR block 25µM, HCMV inh -89
